Measurements taken from PubChem BioAssay (NCATS).
Records with an inconclusive call do not appear. The source made the active and inactive calls. Calls follow the shape of the dose curve; as a rule, active = well fitted cell-killing curve with a large enough effect; inconclusive = small, poorly fitted or top-dose-only effect, or effect the other way; inactive = no such curve, though single readings can be large or run the other way.

How the values were obtained:
[1] = Quantitative High-Throughput drug screen in 47 multiple myeloma cell lines against the NCATS MIPE library collection: OCIMY1_PLB cell viability assay (AID 1918979); also: nearly all actives have a fitted effect of over 35% in size; as to viability: series mostly up to about 46 µM
Outline: (§1)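 MIPE 4.0 approved/investigational drugs; 500 cells/well; 48 h 37 °C humidified 5% CO2; CTG luminescence readout; DMSO = 100%, media = 0% viability.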

[2] = Quantitative High-Throughput drug screen in 47 multiple myeloma cell lines against the NCATS MIPE library collection: MM1R_ATCC cell viability assay (AID 1918981); also: nearly all actives have a fitted effect of over 35% in size
Outline: as §1

[3] = Quantitative High-Throughput drug screen in 47 multiple myeloma cell lines against the NCATS MIPE library collection: LP1_DSMZ cell viability assay (AID 1918982); also: nearly all actives have a fitted effect of over 35% in size
Outline: as §1

[4] = Quantitative High-Throughput drug screen in 47 multiple myeloma cell lines against the NCATS MIPE library collection: KMS28PE_JCRB cell viability assay (AID 1918983); also: nearly all actives have a fitted effect of over 35% in size
Outline: as §1

[5] = Quantitative High-Throughput drug screen in 47 multiple myeloma cell lines against the NCATS MIPE library collection: KMS34_JCRB cell viability assay (AID 1918985); also: nearly all actives have a fitted effect of over 40% in size
Outline: as §1

[6] = Quantitative High-Throughput drug screen in 47 multiple myeloma cell lines against the NCATS MIPE library collection: OCIMY5_PLB cell viability assay (AID 1918988); also: nearly all actives have a fitted effect of over 65% in size
Outline: as §1

[7] = Quantitative High-Throughput drug screen in 47 multiple myeloma cell lines against the NCATS MIPE library collection: OPM1_PLB cell viability assay (AID 1918989); also: nearly all actives have a fitted effect of over 40% in size
Outline: as §1

[8] = Quantitative High-Throughput drug screen in 47 multiple myeloma cell lines against the NCATS MIPE library collection: U266_ATCC cell viability assay (AID 1919864); also: nearly all actives have a fitted effect of over 35% in size
Outline: as §1

[9] = Quantitative High-Throughput drug screen in 47 multiple myeloma cell lines against the NCATS MIPE library collection: XG6_PLB cell viability assay (AID 1919865); also: nearly all actives have a fitted effect of over 40% in size
Outline: as §1

[10] = Quantitative High-Throughput drug screen in 47 multiple myeloma cell lines against the NCATS MIPE library collection: XG1_PLB cell viability assay (AID 1919866); also: nearly all actives have a fitted effect of over 35% in size
Outline: as §1

[11] = Quantitative High-Throughput drug screen in 47 multiple myeloma cell lines against the NCATS MIPE library collection: VP6_DJ cell viability assay (AID 1919867); also: nearly all actives have a fitted effect of over 40% in size
Outline: as §1

[12] = Quantitative High-Throughput drug screen in 47 multiple myeloma cell lines against the NCATS MIPE library collection: OPM2_DSMZ cell viability assay (AID 1919872); also: nearly all actives have a fitted effect of over 30% in size
Outline: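 We plated 500 myeloma cells per well, pinned in MIPE 4.0 compounds, and incubated for 48 hours at 37C. ATP was then quantified with CellTiter-Glo, with DMSO and media-only wells defining 100% and 0%.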

[13] = Quantitative High-Throughput drug screen in 47 multiple myeloma cell lines against the NCATS MIPE library collection: SKMM1_PLB cell viability assay (AID 1919863); conditions: SKMM1 myeloma viability, CellTiter-Glo ATP, 48 h; viability: active compounds read low; also: nearly all actives have a fitted effect of over 35% in size; as to viability: series mostly up to about 46 µM
Outline: as §1

[14] = Quantitative High-Throughput drug screen in 47 multiple myeloma cell lines against the NCATS MIPE library collection: RPMI8226_ATCC cell viability assay (AID 1919871); also: nearly all actives have a fitted effect of over 30% in size
Outline: as §1

[15] = Quantitative High-Throughput drug screen in 47 multiple myeloma cell lines against the NCATS MIPE library collection: MM1S_ATCC cell viability assay (AID 1918980); also: nearly all actives have a fitted effect of over 45% in size
Outline: as §1

[16] = Quantitative High-Throughput drug screen in 47 multiple myeloma cell lines against the NCATS MIPE library collection: UTMC2_PLB cell viability assay (AID 1919868); also: nearly all actives have a fitted effect of over 55% in size
Outline: as §1

[17] = Quantitative High-Throughput drug screen in 47 multiple myeloma cell lines against the NCATS MIPE library collection: PE2_PLB cell viability assay (AID 1919869); also: nearly all actives have a fitted effect of over 35% in size
Outline: as §1

[18] = Quantitative High-Throughput drug screen in 47 multiple myeloma cell lines against the NCATS MIPE library collection: PCM6_Riken cell viability assay (AID 1919870); also: nearly all actives have a fitted effect of over 30% in size
Outline: as §1

[19] = Quantitative High-Throughput drug screen in 47 multiple myeloma cell lines against the NCATS MIPE library collection: L363_DSMZ cell viability assay (AID 1918984); also: nearly all actives have a fitted effect of over 40% in size
Outline: as §1

[20] = Quantitative High-Throughput drug screen in 47 multiple myeloma cell lines against the NCATS MIPE library collection: OCIMY7_PLB cell viability assay (AID 1918987); also: nearly all actives have a fitted effect of over 65% in size
Outline: as §1
Potency is read from the fitted curve at half-maximal effect.

O=C(C1CCCCC1)N1CC(=O)N2CCc3ccccc3C2C1 (centres undefined)
active: Potency [9] 20.9 µM | Potency [10] 16.6 µM
inactive: Potency [1] | Potency [2] | Potency [3] | Potency [4] | Potency [5] | Potency [6] | Potency [7] | Potency [8] | Potency [11] | Potency [12]

Cc1cn([C@H]2C=C[C@@H](CO)O2)c(=O)[nH]c1=O
active: Potency [9] 3.82 µM
inactive: Potency [1] | Potency [3] | Potency [4] | Potency [5] | Potency [7] | viability [13] 87.6% | Potency [8] | Potency [10] | Potency [11] | Potency [14] | Potency [12]

NS(=O)(=O)c1cc2c(cc1Cl)NCNS2(=O)=O
inactive: Potency [1] | Potency [3] | Potency [4] | Potency [5] | viability [13] 114% | Potency [14] | Potency [12]
active: Potency [10] 7.43 µM

CCc1cccc2c3c([nH]c12)C(CC)(CC(=O)O)OCC3 (centres undefined)
inactive: Potency [1] | Potency [15] | Potency [3] | Potency [4] | Potency [5] | Potency [7] | Potency [8] | Potency [9] | Potency [10] | Potency [16] | Potency [17] | Potency [18] | Potency [14] | Potency [12]

Cc1ccc(C(=O)Nc2ccc(S(=O)(=O)O)c3cc(S(=O)(=O)O)cc(S(=O)(=O)O)c23)cc1NC(=O)c1cccc(NC(=O)Nc2cccc(C(=O)Nc3cc(C(=O)Nc4ccc(S(=O)(=O)O)c5cc(S(=O)(=O)O)cc(S(=O)(=O)O)c45)ccc3C)c2)c1
inactive: Potency [1] | Potency [2] | Potency [3] | Potency [19] | Potency [8]
active: Potency [7] 0.833 µM | Potency [17] 5.9 µM

Nc1nc2c(ncn2COC(CO)CO)c(=O)[nH]1
active: Potency [1] 18.7 µM | Potency [2] 20.9 µM | Potency [3] 23.5 µM | Potency [4] 20.9 µM | Potency [5] 23.5 µM | Potency [20] 2.64 µM | Potency [6] 20.9 µM | Potency [7] 16.6 µM | Potency [13] 20.9 µM | Potency [8] 23.5 µM | Potency [9] 20.9 µM | Potency [10] 23.5 µM | Potency [11] 18.7 µM | Potency [17] 23.5 µM | Potency [18] 23.5 µM | Potency [14] 26.4 µM | Potency [12] 23.5 µM

CN(C)CCC=C1c2ccccc2C=Cc2ccccc21
inactive: Potency [1] | Potency [5] | Potency [17] | Potency [12]
active: Potency [2] 18.7 µM | Potency [4] 16.6 µM | Potency [20] 14.8 µM | Potency [7] 18.7 µM | Potency [14] 6.62 µM

NCCc1cnc[nH]1
inactive: Potency [1] | Potency [4] | Potency [7] | Potency [8] | Potency [10] | Potency [16] | Potency [17] | Potency [18]
active: Potency [2] 1.87 µM

O=c1c(O)c(-c2ccc(O)c(O)c2)oc2cc(O)cc(O)c12
inactive: Potency [4] | Potency [14]
active: Potency [15] 26.4 µM | Potency [20] 11.8 µM | Potency [7] 20.9 µM | Potency [9] 16.6 µM | Potency [10] 18.7 µM | Potency [11] 16.6 µM | Potency [17] 18.7 µM | Potency [18] 18.7 µM

OCCN(CCO)c1nc(N2CCCCC2)c2nc(N(CCO)CCO)nc(N3CCCCC3)c2n1
active: Potency [15] 20.9 µM | Potency [4] 20.9 µM | Potency [8] 23.5 µM | Potency [9] 18.7 µM | Potency [10] 23.5 µM | Potency [11] 23.5 µM | Potency [16] 20.9 µM

CN(C)CCCN1c2ccccc2CCc2ccc(Cl)cc21
active: Potency [15] 0.743 µM | Potency [2] 1.48 µM | Potency [4] 14.8 µM | Potency [20] 0.187 µM | Potency [6] 0.418 µM | Potency [7] 14.8 µM | Potency [13] 14.8 µM | Potency [8] 0.526 µM | Potency [9] 0.372 µM | Potency [10] 0.372 µM | Potency [11] 0.935 µM | Potency [16] 0.833 µM | Potency [17] 2.64 µM | Potency [18] 0.469 µM | Potency [14] 16.6 µM

COC(=O)Nc1nc2ccc(C(=O)c3cccs3)cc2[nH]1
active: Potency [15] 0.0743 µM | Potency [2] 0.0418 µM | Potency [3] 0.0105 µM | Potency [4] 0.0059 µM | Potency [5] 0.0026 µM | Potency [7] 0.0132 µM | Potency [13] 0.0017 µM | Potency [16] 0.0209 µM | Potency [17] 0.0235 µM | Potency [14] 0.526 µM | Potency [12] 0.0118 µM

OCCN1CCN(CCCN2c3ccccc3Sc3ccc(C(F)(F)F)cc32)CC1
active: Potency [15] 2.96 µM | Potency [3] 18.7 µM | Potency [4] 18.7 µM | Potency [19] 7.43 µM | Potency [7] 20.9 µM | Potency [9] 23.5 µM | Potency [10] 20.9 µM | Potency [11] 16.6 µM | Potency [17] 20.9 µM | Potency [18] 23.5 µM | Potency [14] 16.6 µM
inactive: Potency [12]

Cn1ccc2cc3c(cc21)CCN3C(=O)Nc1cccnc1
inactive: Potency [2] | Potency [14]
active: Potency [20] 20.9 µM | Potency [9] 11.8 µM | Potency [11] 14.8 µM | Potency [18] 23.5 µM

O=c1[nH]cc(F)c(=O)[nH]1
active: Potency [15] 14.8 µM | Potency [2] 10.5 µM | Potency [3] 14.8 µM | Potency [20] 7.43 µM | Potency [13] 13.2 µM | Potency [8] 3.32 µM | Potency [9] 4.69 µM | Potency [10] 7.43 µM | Potency [11] 5.9 µM | Potency [18] 10.5 µM | Potency [14] 0.235 µM
inactive: Potency [4] | Potency [16] | Potency [17] | Potency [12]

CN1CCC(=C2c3ccccc3C=Cc3ccccc32)CC1
active: Potency [15] 14.8 µM | Potency [2] 23.5 µM | Potency [20] 5.9 µM | Potency [6] 18.7 µM | Potency [7] 18.7 µM | Potency [8] 16.6 µM | Potency [9] 8.33 µM | Potency [10] 13.2 µM | Potency [11] 16.6 µM | Potency [16] 13.2 µM | Potency [17] 23.5 µM | Potency [18] 18.7 µM
inactive: Potency [12]

COc1cc2nc(N3CCN(C(=O)c4ccco4)CC3)nc(N)c2cc1OC
active: Potency [15] 20.9 µM | Potency [2] 26.4 µM | Potency [4] 26.4 µM | Potency [20] 10.5 µM | Potency [7] 8.33 µM | Potency [13] 23.5 µM | Potency [8] 18.7 µM | Potency [9] 7.43 µM | Potency [10] 8.33 µM | Potency [11] 10.5 µM | Potency [16] 11.8 µM | Potency [17] 10.5 µM | Potency [18] 7.43 µM

Cc1cc(C(C)(C)C)cc(C)c1CC1=NCCN1
inactive: Potency [2] | Potency [4] | Potency [5] | Potency [20] | Potency [7] | viability [13] 116% | Potency [8] | Potency [10] | Potency [16] | Potency [14] | Potency [12]

NC12CC3CC(CC(C3)C1)C2
active: Potency [15] 1.18 µM | Potency [8] 26.4 µM | Potency [9] 2.96 µM | Potency [11] 3.32 µM | Potency [16] 8.33 µM | Potency [18] 3.32 µM | Potency [14] 0.833 µM
inactive: Potency [4] | Potency [20] | viability [13] 134% | Potency [17] | Potency [12]

CCN1CCCC1CNC(=O)c1cc(S(=O)(=O)CC)c(N)cc1OC (centres undefined)
inactive: Potency [2] | Potency [3] | Potency [4] | Potency [5] | Potency [20] | Potency [7] | viability [13] 121% | Potency [8] | Potency [9] | Potency [10] | Potency [11] | Potency [16] | Potency [17] | Potency [18] | Potency [14] | Potency [12]
